PubChem BioAssay AID540357 (National Center for Advancing Translational Sciences (NCATS), 2011)
The source made the active and inactive calls.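 How the source made its calls: active means compounds whose fitted potency in the phosphatase confirmation test is under 20 µM; inconclusive means potency fitted but weaker than 20 µM; inactive means no potency could be fitted.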

The compounds below were run against Protein phosphatase EYA2 (Homo sapiens) (UniProt O00167) (assay: Inhibitors of Eya2ED: Hit Confirmation in Malachite Green Secondary Assay). Details: phosphopeptide, malachite green absorbance.
Sequence of Protein phosphatase EYA2 (Homo sapiens) (O00167 whole entry, looked up): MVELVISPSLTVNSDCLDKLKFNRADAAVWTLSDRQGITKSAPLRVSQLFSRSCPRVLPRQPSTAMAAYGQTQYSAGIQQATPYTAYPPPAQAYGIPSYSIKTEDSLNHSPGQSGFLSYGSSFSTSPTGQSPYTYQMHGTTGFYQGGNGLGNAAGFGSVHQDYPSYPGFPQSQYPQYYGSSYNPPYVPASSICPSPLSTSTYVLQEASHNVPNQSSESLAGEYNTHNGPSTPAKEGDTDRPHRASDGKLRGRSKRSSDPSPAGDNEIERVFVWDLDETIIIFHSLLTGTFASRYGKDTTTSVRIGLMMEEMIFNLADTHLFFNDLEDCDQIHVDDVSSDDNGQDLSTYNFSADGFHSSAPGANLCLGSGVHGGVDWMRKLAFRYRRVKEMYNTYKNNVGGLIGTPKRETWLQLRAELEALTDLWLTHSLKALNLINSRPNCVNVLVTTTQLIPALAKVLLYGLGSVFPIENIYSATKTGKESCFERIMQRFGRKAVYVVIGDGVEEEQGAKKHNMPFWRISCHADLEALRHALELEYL
Source text: The Eya proteins (Eya1-4) were originally identified as essential co-activators of the Six1 transcription factor. […] Knockdown of Six1 decreases cancer cell proliferation and metastases in several different cancer models. […] A fluorescence-based HTS assay has been perfomed against the Molecular Libraries Small Molecule Repository (MLSMR) and has the AID 488837 in this database. In order to confirm the hits obtained from the primary screen several follow-up screens have been/will be carried out. This secondary screen uses a different substrate and a different detection method and will help eliminate false positives obtained from the primary screen. More specifically, this assay measures phosphatase activity by measuring inorganic phosphate, the product of the hydrolysis of the phosphate group on the protein substrate. The inorganic phosphate is detected with malachite green, which in strongly acid conditions, produces a complex which is green and is detected by absorbance. NIH Chemical Genomics Center [NCGC] NIH Molecular Libraries Probe Centers Network [MLPCN] MLPCN Grant: DA030559-01 Assay Submitter (PI): Rui Zhao, University of Colorado, Denver
Phospatase assay (25ul) was carried out in transparent, 96-well, half-area microplates. […] After 20 minute incubation at room temperature, the absorbance was read at 620nm using a Spectramax PLUS 384 plate reader by Molecular Devices. […]
With `CCNC(=S)NNC(=O)c1csc2ccccc12` the Potency was 16.8 µM (active).
